Data from PMC4336329 (PLoS ONE, 2015).
The campaign covered roughly 310,000 compounds. About 14,000 (4.5%) showed an effect of 50% or more. The effect is printed as a negative number. The full list was thinned out, with strong results kept by preference.

target: human ether-à-go-go-related gene (hERG) potassium channel (human, UniProt Q12809); assay: primary screen, population patch clamp on CHO cells stably expressing hERG; higher = less effect of the substance
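Also: peak tail current of the secondary pulse compared with the same well before compound.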

human ether-à-go-go-related gene (hERG) potassium channel, sequence (Q12809 whole entry, looked up): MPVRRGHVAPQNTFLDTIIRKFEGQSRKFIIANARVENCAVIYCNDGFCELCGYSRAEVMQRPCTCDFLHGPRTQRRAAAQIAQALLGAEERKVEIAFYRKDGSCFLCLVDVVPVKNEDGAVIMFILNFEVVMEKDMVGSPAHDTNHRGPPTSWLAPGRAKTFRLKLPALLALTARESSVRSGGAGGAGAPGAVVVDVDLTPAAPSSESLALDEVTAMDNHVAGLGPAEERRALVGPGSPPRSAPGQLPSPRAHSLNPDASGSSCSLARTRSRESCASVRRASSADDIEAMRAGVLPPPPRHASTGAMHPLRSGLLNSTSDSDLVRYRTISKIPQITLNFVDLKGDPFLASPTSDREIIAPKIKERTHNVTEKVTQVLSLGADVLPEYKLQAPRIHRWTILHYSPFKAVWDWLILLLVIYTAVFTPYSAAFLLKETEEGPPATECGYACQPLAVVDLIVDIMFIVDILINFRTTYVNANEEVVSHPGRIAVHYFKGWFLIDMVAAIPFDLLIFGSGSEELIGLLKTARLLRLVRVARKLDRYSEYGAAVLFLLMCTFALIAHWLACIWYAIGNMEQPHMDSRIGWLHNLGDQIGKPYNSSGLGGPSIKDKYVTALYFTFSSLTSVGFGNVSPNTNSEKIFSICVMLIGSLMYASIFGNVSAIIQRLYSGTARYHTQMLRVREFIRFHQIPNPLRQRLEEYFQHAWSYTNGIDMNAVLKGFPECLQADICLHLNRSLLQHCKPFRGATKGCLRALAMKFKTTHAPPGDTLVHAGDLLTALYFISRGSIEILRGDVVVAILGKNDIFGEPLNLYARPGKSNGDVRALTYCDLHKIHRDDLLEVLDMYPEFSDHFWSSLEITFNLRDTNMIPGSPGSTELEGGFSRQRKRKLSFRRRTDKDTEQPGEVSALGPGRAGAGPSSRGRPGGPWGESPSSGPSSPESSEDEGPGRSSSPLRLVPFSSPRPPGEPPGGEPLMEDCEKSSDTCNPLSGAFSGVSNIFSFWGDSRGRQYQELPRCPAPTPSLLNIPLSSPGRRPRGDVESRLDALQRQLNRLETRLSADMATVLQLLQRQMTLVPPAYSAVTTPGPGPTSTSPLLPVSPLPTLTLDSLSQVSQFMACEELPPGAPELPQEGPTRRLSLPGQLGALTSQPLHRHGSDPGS

SMILES | hERG current change (%, negative = inhibition) at 10uM [%]
CCN(CC)CCCNC(=O)c1cc(Nc2ccc(OC)cc2)nc2ccccc12 | -53.8
CN(C)CCn1c2c(c(SCC(=O)Nc3ccc4c(c3)OCCO4)nc1=O)CCC2 | -16.1
O=C(NCC(=O)N1CCC2(CC1)NCCc1[nH]cnc12)c1ccc2ccccc2c1 | 11.7
CCOc1ccc(C(=O)Nc2ccc(N3CCN(C)CC3)cc2)cc1[N+](=O)[O-] | -57.3
Cc1cc(C(=O)CSc2nc(N)cc(N)n2)c(C)n1CCc1ccc(F)cc1 | -13.9
COc1cccc(C(=O)c2c[nH]c(C(=O)NCCCN(C)C)c2)c1 | -4.75
CCCNC(=O)c1c(C)cc(=O)oc1C | -6.11
CC(C)CC(=O)N1CCC(N(CCc2ccccc2)Cc2ccccc2)CC1.O=C(O)C(=O)O | -46.8
COc1ccc(C(=O)Oc2c(C)occc2=O)cc1OC | 9.93
O=C(/C=C/c1ccccc1[N+](=O)[O-])Nc1ccccc1 | 10.1
Br.FC(F)Oc1ccc(-c2csc(NNC3=NCCCCC3)n2)cc1 | -47.5
Cc1ccc(S(=O)(=O)N(c2cccc(C(F)(F)F)c2)C2C=CS(=O)(=O)C2)cc1 (centres unmarked) | 6.3
O=C(Cn1ccsc1=NC(=O)c1ccco1)c1ccccc1 | -6.93
COCCNC(C(=O)Nc1ccc(C)cc1[N+](=O)[O-])c1ccccc1 (centres unmarked) | -6.29
O=C1CCC(C(=O)OCC(=O)N2N=C3/C(=C/c4ccccc4)CCCC3C2c2ccccc2)N1 (centres unmarked) | -70.3
COc1ccc(S(=O)(=O)CCC(=O)Nc2c(C)cccc2C)cc1 | 23
CCn1c(CCNC(=O)c2ccc(OC)cc2)nnc1SCc1ccc(Cl)c(Cl)c1 | -61.8
Cl.NCCSC1CC(=O)N(c2ccc(F)cc2)C1=O (centres unmarked) | 17
CC1CC(C)CN(CCCSc2ccccc2)C1.O=C(O)C(=O)O (centres unmarked) | -64.3
COc1ccc(/C=N/NC(=O)c2cccnc2)cc1CN1CCc2cc(OC)c(OC)cc2C1C (centres unmarked) | -40.9
C=CCc1cc(Cl)ccc1OCCN1CC(C)OC(C)C1.O=C(O)C(=O)O (centres unmarked) | -53.1
CC(C)Cn1nc(C(=O)Nc2cccc(C(=O)NC3CC3)c2)c2ccccc2c1=O | -71.6

SMILES | hERG current change (%, negative = inhibition) at 10uM [%]
CCN(CC)CCCN(Cc1cc2cc(OC)ccc2[nH]c1=O)C(=O)Nc1ccc(F)cc1 | -69.9
O=C(CSc1ncnc2c1cnn2-c1ccccc1Cl)N1CCN(C(=O)c2ccco2)CC1 | -65.7
CCOC(=O)C1CN(S(=O)(=O)c2ccccc2)c2cc(S(=O)(=O)CC)ccc2O1 (centres unmarked) | -23.3
O=C(O)C(=O)O.c1ccc(COc2ccc(OCCCN3CCCC3)cc2)cc1 | -73.8
O=C(NCCCN1CCCC1)c1ccc(CS(=O)(=O)c2ccc(Cl)cc2)o1 | -6.15
COc1ccc2nc(NC(=O)Cn3cnc4c(=O)n(C)c(=O)n(C)c43)sc2c1 | -67.9
O=C(COc1c(Br)cc(Br)c2cccnc12)N1CCc2ccccc2C1 | 8.07
COc1ccc(-c2nc(SCC(=O)N3CCOCC3)n[nH]2)cc1 | -4.25
CSc1snc(SCC(N)=O)c1C#N | 20.6
Fc1cc(Br)ccc1NC(=S)Nc1cccnc1 | 0.43
CN1CCN(CCOc2cccc(Cl)c2)CC1.Cl | 1.19
COc1ccc(/C=C/C2=CCN(Cc3ccc(OC)cc3)CC2)cc1.Cl | -72.3
Cc1ccc(N2CC(C(=O)NCCN3CCOCC3)CC2=O)cc1C (centres unmarked) | 10.2
O=C(/C=C/c1ccc(F)cc1)NC(=S)N1C[C@H]2C[C@H](C1)c1cccc(=O)n1C2 | -22.9
CCN(CC)S(=O)(=O)c1ccc(C)c(NC(=O)COC(=O)CNC(=O)c2ccc(C(C)(C)C)cc2)c1 | 7.12
COc1ccc(S(=O)(=O)Nc2ccc3oc(C)c(C(C)=O)c3c2)cc1 | 12
O=C(C1COc2ccccc2O1)N1CCN(c2nc3ccc([N+](=O)[O-])cc3s2)CC1 (centres unmarked) | -29.8
CCC(CC)C(=O)c1c[nH]c(C(=O)N2CCN(c3ccccc3F)CC2)c1 | 25.2
NC(=O)CSc1nnc(NC(=O)C2CC(=O)N(c3ccc(F)cc3)C2)s1 (centres unmarked) | 26.1
O=C(Nc1nc(-c2ccc(F)cc2)cs1)C1CCCO1 (centres unmarked) | -6.67
CSc1ccccc1NC(=O)c1c(Br)cnn1C | -1.39
O=C(c1cn[nH]c1)c1cc(F)ccc1O | -2.62
